Assay [1] in a line: NCI Yeast Anticancer Drug Screen. Data for the rad50 strain (AID 155).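 Note: 0% = growth of vehicle-only cultures of the same strain.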 To be noted: S. cerevisiae rad50 strain growth inhibition, active compounds read high. A digest of the protocol:
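Readout: growth inhibition relative to vehicle-treated cultures. Compound exposure was carried out in a genetically defined yeast strain deficient in DNA damage repair.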

Assay [2] can be described thus: NCI Yeast Anticancer Drug Screen. Data for the mec2-1 strain (AID 157). To be noted: S. cerevisiae mec2-1 strain, active compounds read high. A digest of the protocol:
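Vehicle-treated cultures served as reference for growth inhibition of compound-exposed mec2-1 yeast.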

The nature of assay [3]: NCI Yeast Anticancer Drug Screen. Data for the sgs1 mgt1 strain (AID 161).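 Note: 0% = growth of cultures given vehicle only.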 To be noted: S. cerevisiae sgs1 mgt1 strain, active compounds read high. A digest of the protocol: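 Genetically altered yeast, compound exposure, growth inhibition relative to vehicle.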
A short description of assay [4]: NCI Yeast Anticancer Drug Screen. Data for the cln2 rad14 strain (AID 165).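 Note: 0% = growth equal to vehicle treated cultures.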 Particulars: S. cerevisiae cln2 rad14 strain, active compounds read high. Summed up: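 Each compound was tested on cln2 rad14 yeast. Inhibition of growth was calculated against vehicle-exposed controls.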
A short description of assay [5]: NCI Yeast Anticancer Drug Screen. Data for the bub3 strain (AID 167). To be noted: S. cerevisiae bub3 mutant strain, active compounds read high. A digest of the protocol: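 Readout: yeast growth inhibition, expressed relative to vehicle-only wells. The test organism is a mutant strain from a panel with lesions in DNA repair or checkpoint genes.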
Assay [6] is described as follows: NCI Yeast Anticancer Drug Screen. Data for the mlh1 rad18 strain (AID 175). Particulars: S. cerevisiae mlh1 rad18 strain growth inhibition, active compounds read high. A digest of the protocol:
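Vehicle-treated cultures served as the reference for growth inhibition in a yeast strain carrying DNA damage repair alterations exposed to each compound.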

[7] abbreviates: at 5.0 µM (retest, dose inferred, filed as 0.5).
Where [8] appears, read: at 50.0 µM (retest, dose inferred, filed as 5.0).

Molecules are shown by their SMILES. Compounds without any hit were thinned out: in the full panel of roughly 79,000, 15% have a hit. A number with no mark means an inactive call. Active and inactive are the calls of the source. Cut-off read from the data, not from the text of the source: active = growth inhibition above about 70%; inactive = the rest.

As to `O=C(N(c1ccc(Cl)cc1)c1ccc(Cl)cc1)C(Cl)(Cl)Cl`, the growth inhibition in assay [1] (setting [7]) was 20%; in assay [1] (setting [8]) it was 68%; in assay [1] (at 50.0 µM), -13.9%; in assay [2] (setting [7]), 23%; in assay [2] (setting [8]), 63%; in assay [2] (at 50.0 µM) it was 5.7%. Further, the growth inhibition in assay [3] (setting [7]) was 14%; in assay [3] (setting [8]), 69%; in assay [3] (at 50.0 µM) it was 4.95%; in assay [4] (setting [7]), 14%; in assay [4] (setting [8]), 65%; in assay [4] (at 50.0 µM), -7.95%. For the same compound, the growth inhibition in assay [5] (setting [7]) was 33%; in assay [5] (setting [8]), 74% (active); in assay [5] (at 50.0 µM) it was -1.25%; in assay [6] (setting [7]) it was 38%; in assay [6] (setting [8]) it was 74% (active); in assay [6] (at 50.0 µM) it was 18.1%.

In the case of `Cc1c(C(=O)N(CCO)CCO)[n+](=O)c2ccccc2n1[O-]`, the growth inhibition in assay [1] (setting [7]) was 5%; in assay [1] (setting [8]), 3%; in assay [1] (at 50.0 µM) it was 28.9%; in assay [2] (setting [7]) it was 13%; in assay [2] (setting [8]), 7%; in assay [2] (at 50.0 µM), -5.35%. Besides, the growth inhibition was 38% in assay [3] (setting [7]); 18% in assay [3] (setting [8]); 14.7% in assay [3] (at 50.0 µM); 1% in assay [4] (setting [7]); 2% in assay [4] (setting [8]); 39% in assay [4] (at 50.0 µM). In addition, the growth inhibition in assay [5] (setting [7]) is 3%; in assay [5] (setting [8]), 26%; in assay [5] (at 50.0 µM), -5.1%; in assay [6] (setting [7]) it was 31%; in assay [6] (setting [8]) it was 13%; in assay [6] (at 50.0 µM), 65.7%.

Regarding `CC(=O)OC1=Cc2ccccc2C(c2ccccc2)c2ccccc21` (stereo not given), the growth inhibition in assay [1] (setting [7]) was -10%; in assay [1] (setting [8]) it was 29%; in assay [1] (at 50.0 µM), 14.3%; in assay [2] (setting [7]), -3%; in assay [2] (setting [8]), 31%; in assay [2] (at 50.0 µM) it was 9.55%. Moreover, the growth inhibition in assay [3] (setting [7]) was 2%; in assay [3] (setting [8]), 18%; in assay [3] (at 50.0 µM), 16.5%; in assay [4] (setting [7]) it was 20%; in assay [4] (setting [8]), 37%; in assay [4] (at 50.0 µM), 10.7%. The growth inhibition was 8% in assay [5] (setting [7]); 20% in assay [5] (setting [8]); 14.3% in assay [5] (at 50.0 µM); 11% in assay [6] (setting [7]); 53% in assay [6] (setting [8]); 18.3% in assay [6] (at 50.0 µM).

In the case of `COc1ccc(/C=C/c2ccnc3ccccc23)cc1`, the growth inhibition in assay [1] (setting [7]) was 24%; in assay [1] (setting [8]), 98% (active); in assay [1] (at 50.0 µM), 90.3% (active); in assay [2] (setting [7]), 20%; in assay [2] (setting [8]), 99% (active); in assay [2] (at 50.0 µM), 92.2% (active). Further, the growth inhibition is 22% in assay [3] (setting [7]); 99% (active) in assay [3] (setting [8]); 89.7% (active) in assay [3] (at 50.0 µM); 25% in assay [4] (setting [7]); 96% (active) in assay [4] (setting [8]); 89% (active) in assay [4] (at 50.0 µM). The growth inhibition in assay [5] (setting [7]) is 48%; in assay [5] (setting [8]) it was 99% (active); in assay [5] (at 50.0 µM), 86.5% (active); in assay [6] (setting [7]), 29%; in assay [6] (setting [8]), 98% (active); in assay [6] (at 50.0 µM), 86% (active).

As for `Cn1c(=S)c2[nH]c(=S)[nH]c2n(C)c1=O`, the growth inhibition is 85% (active) in assay [1] (setting [7]); 91% (active) in assay [1] (setting [8]); 97.2% (active) in assay [1] (at 50.0 µM); 91% (active) in assay [2] (setting [7]); 92% (active) in assay [2] (setting [8]); 96.7% (active) in assay [2] (at 50.0 µM). Also, the growth inhibition in assay [3] (setting [7]) is 94% (active); in assay [3] (setting [8]), 96% (active); in assay [3] (at 50.0 µM), 96.7% (active); in assay [4] (setting [7]) it was 78% (active); in assay [4] (setting [8]), 47%; in assay [4] (at 50.0 µM), 80.3% (active). In addition, the growth inhibition is 91% (active) in assay [5] (setting [7]); 89% (active) in assay [5] (setting [8]); 96.7% (active) in assay [5] (at 50.0 µM); 92% (active) in assay [6] (setting [7]); 93% (active) in assay [6] (setting [8]); 97.2% (active) in assay [6] (at 50.0 µM).

For `O=C(c1ccc(Br)cc1)C1OC12C(=O)Nc1ccccc12` (stereo not given), the growth inhibition was 46% in assay [1] (setting [7]); 99% (active) in assay [1] (setting [8]); 99.7% (active) in assay [1] (at 50.0 µM); 99% (active) in assay [2] (setting [7]); 99% (active) in assay [2] (setting [8]); 99.7% (active) in assay [2] (at 50.0 µM). Besides, the growth inhibition in assay [3] (setting [7]) was 84% (active); in assay [3] (setting [8]) it was 100% (active); in assay [3] (at 50.0 µM), 99.7% (active); in assay [4] (setting [7]) it was 49%; in assay [4] (setting [8]) it was 99% (active); in assay [4] (at 50.0 µM), 99.1% (active). Moreover, the growth inhibition in assay [5] (setting [7]) was 99% (active); in assay [5] (setting [8]), 99% (active); in assay [5] (at 50.0 µM), 99.6% (active); in assay [6] (setting [7]), 99% (active); in assay [6] (setting [8]), 99% (active); in assay [6] (at 50.0 µM), 99.5% (active).

For `CSc1nc2nn(Cc3ccccc3)cc2c(=O)[nH]1`, the growth inhibition in assay [1] (setting [7]) is -6%; in assay [1] (setting [8]), 22%; in assay [1] (at 50.0 µM) it was -7.95%; in assay [2] (setting [7]), 10%; in assay [2] (setting [8]) it was 19%; in assay [2] (at 50.0 µM) it was -4.85%. Besides, the growth inhibition is 9% in assay [3] (setting [7]); 21% in assay [3] (setting [8]); 2.4% in assay [3] (at 50.0 µM); 17% in assay [4] (setting [7]); 50% in assay [4] (setting [8]); -22.8% in assay [4] (at 50.0 µM). Further, the growth inhibition in assay [5] (setting [7]) was 27%; in assay [5] (setting [8]), 47%; in assay [5] (at 50.0 µM), -9.9%; in assay [6] (setting [7]), 20%; in assay [6] (setting [8]), 39%; in assay [6] (at 50.0 µM), 11.8%.

For the compound `O=C(CC(=O)c1ccccc1)CC(=O)c1ccccc1Cl`, the growth inhibition in assay [1] (setting [7]) is -1%; in assay [1] (setting [8]), 85% (active); in assay [1] (at 50.0 µM) it was 88.1% (active); in assay [2] (setting [7]), 8%; in assay [2] (setting [8]) it was 88% (active); in assay [2] (at 50.0 µM) it was 88% (active). Moreover, the growth inhibition was -2% in assay [3] (setting [7]); 90% (active) in assay [3] (setting [8]); 81.2% (active) in assay [3] (at 50.0 µM); -5% in assay [4] (setting [7]); 81% (active) in assay [4] (setting [8]); 68.2% in assay [4] (at 50.0 µM). The growth inhibition in assay [5] (setting [7]) was -2%; in assay [5] (setting [8]), 95% (active); in assay [5] (at 50.0 µM), 78.8% (active); in assay [6] (setting [7]), 0%; in assay [6] (setting [8]) it was 92% (active); in assay [6] (at 50.0 µM) it was 85.7% (active).

As to `COCCOC1=C(Cl)C(=O)c2c(O)ccc(O)c2C1=O`, the growth inhibition in assay [1] (setting [7]) is 97% (active); in assay [1] (setting [8]), 98% (active); in assay [1] (at 50.0 µM) it was 90.5% (active); in assay [2] (setting [7]), 99% (active); in assay [2] (setting [8]), 98% (active); in assay [2] (at 50.0 µM) it was 90.7% (active). Besides, the growth inhibition was 94% (active) in assay [3] (setting [7]); 99% (active) in assay [3] (setting [8]); 92.4% (active) in assay [3] (at 50.0 µM); 69% in assay [4] (setting [7]); 99% (active) in assay [4] (setting [8]); 90.5% (active) in assay [4] (at 50.0 µM). Further, the growth inhibition in assay [5] (setting [7]) is 100% (active); in assay [5] (setting [8]), 99% (active); in assay [5] (at 50.0 µM), 90.3% (active); in assay [6] (setting [7]), 99% (active); in assay [6] (setting [8]), 98% (active); in assay [6] (at 50.0 µM), 89.2% (active).

On to `CN(C)CCCC(C#N)(CCCN(C)C)c1ccccc1`, for which the growth inhibition is 15% in assay [1] (setting [7]); -2% in assay [1] (setting [8]); 15% in assay [1] (at 50.0 µM); -1% in assay [2] (setting [7]); 5% in assay [2] (setting [8]); -2.05% in assay [2] (at 50.0 µM). Besides, the growth inhibition was 6% in assay [3] (setting [7]); 0% in assay [3] (setting [8]); 10.6% in assay [3] (at 50.0 µM); -2% in assay [4] (setting [7]); 6% in assay [4] (setting [8]); -51.6% in assay [4] (at 50.0 µM). The growth inhibition in assay [5] (setting [7]) was -3%; in assay [5] (setting [8]) it was -1%; in assay [5] (at 50.0 µM), -18.5%; in assay [6] (setting [7]) it was -3%; in assay [6] (setting [8]), 8%; in assay [6] (at 50.0 µM) it was 31.4%.

These data come from PubChem BioAssay (NCI).
